High-throughput results from PubChem.
The sample as a whole holds a higher share of hits than the screen did.
KDM5B inhibitor – blocks human KDM5B histone demethylase activity; Q9UGL1; Potency, µM (series often up to 57.7 µM), actives largely listed as inhibitors; 2.6% of 220,000 active; AID 1347165; KDM5B demethylase, FDH-coupled NADH fluorescence (FDH is formaldehyde dehydrogenase); active means well fitted inhibition curve with a large enough effect; further: nearly all actives have a fitted effect of over 70% in size
Target sequence (Q9UGL1 whole entry, looked up): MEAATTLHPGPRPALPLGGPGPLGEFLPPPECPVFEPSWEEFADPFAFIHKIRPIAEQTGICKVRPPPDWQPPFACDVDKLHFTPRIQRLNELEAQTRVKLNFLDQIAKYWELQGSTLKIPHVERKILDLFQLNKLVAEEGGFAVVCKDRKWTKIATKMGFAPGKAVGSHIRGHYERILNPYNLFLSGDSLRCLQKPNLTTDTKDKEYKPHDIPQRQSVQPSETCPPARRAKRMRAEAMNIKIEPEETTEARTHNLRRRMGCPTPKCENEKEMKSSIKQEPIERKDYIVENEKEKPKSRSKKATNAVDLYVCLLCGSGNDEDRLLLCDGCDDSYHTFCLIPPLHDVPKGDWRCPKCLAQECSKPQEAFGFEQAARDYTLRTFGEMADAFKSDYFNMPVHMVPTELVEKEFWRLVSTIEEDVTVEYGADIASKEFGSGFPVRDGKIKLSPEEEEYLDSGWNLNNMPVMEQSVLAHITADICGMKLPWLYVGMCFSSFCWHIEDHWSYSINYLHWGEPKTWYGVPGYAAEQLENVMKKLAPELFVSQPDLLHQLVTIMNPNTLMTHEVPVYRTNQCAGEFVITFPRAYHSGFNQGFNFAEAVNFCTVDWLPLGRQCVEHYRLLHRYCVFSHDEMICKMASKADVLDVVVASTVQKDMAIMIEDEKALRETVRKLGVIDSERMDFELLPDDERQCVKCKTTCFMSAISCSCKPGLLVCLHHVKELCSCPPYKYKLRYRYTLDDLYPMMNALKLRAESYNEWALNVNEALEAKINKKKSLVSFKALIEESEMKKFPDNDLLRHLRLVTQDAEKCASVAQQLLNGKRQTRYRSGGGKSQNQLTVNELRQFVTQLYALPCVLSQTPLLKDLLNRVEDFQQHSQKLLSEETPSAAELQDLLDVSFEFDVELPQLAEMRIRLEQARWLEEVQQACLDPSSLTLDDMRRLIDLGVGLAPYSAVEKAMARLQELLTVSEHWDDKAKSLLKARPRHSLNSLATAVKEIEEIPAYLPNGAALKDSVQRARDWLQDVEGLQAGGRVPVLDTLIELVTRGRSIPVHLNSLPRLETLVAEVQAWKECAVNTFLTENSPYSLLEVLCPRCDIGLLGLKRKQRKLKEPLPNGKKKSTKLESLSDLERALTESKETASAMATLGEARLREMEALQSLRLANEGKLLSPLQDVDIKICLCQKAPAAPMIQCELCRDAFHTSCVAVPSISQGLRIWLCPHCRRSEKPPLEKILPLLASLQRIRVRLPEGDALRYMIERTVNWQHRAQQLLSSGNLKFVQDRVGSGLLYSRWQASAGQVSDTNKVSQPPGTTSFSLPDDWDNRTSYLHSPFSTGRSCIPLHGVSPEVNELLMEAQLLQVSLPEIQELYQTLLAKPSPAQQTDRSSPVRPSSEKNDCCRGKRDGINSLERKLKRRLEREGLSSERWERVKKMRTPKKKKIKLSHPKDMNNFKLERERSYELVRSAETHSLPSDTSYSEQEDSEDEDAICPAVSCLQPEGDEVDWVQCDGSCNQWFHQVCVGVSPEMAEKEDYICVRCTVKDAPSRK
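Coupled FDH/NAD⁺ fluorescence readout. KDM5BΔAP 200 nM final; compound titration, 10 min RT preincubation; substrate mix 12.5 µM H3K4me3, 25 µM 2-OG, 50 µM Fe(II), 100 µM ascorbate, 0.25 mM NAD⁺, 0.25 U/mL FDH; ΔRFU over 30 min.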
Hits are given with their value.

`O=C(Cc1ccsc1)NC1CCCN(c2cc(-c3ccc(F)cc3)[nH]n2)C1` (stereo not given) gave KDM5B inhibitor inactive.
CN(C)CC1(O)CCC2(CCN(C(=O)Cn3c(=O)oc4ccccc43)CC2)CC1 was read as KDM5B inhibitor inactive.
Screening c1cnc(N2CC[C@H](c3nnc(-c4ccncc4)o3)C2)nc1 returned KDM5B inhibitor 32µM.
`Cc1cc(C(=O)NC2CCN(C(=O)C3CC3)CC2)c2ccc(F)cc2n1` gave KDM5B inhibitor inactive.
Screening O=[S+]1([O-])NCC2(CCN(Cc3cncs3)CC2)Nc2ccccc21 returned KDM5B inhibitor inactive.
O=C1CC(c2noc(-c3ccc(-c4ccccc4)cc3)n2)CN1c1ccc(F)cc1 (stereo not given) was read as KDM5B inhibitor 32µM.
`c1ccc(CCCc2noc(-c3ccc(N4CCOCC4)nc3)n2)cc1` gave KDM5B inhibitor 35µM.
Cc1cccc(OC[C@H]2C[C@@H](NC(=O)C3CCCC3)[C@H](O)[C@@H]2O)n1 was read as KDM5B inhibitor inactive.
CNC(=O)c1cc(-c2cnn(C)c2C)cc2c1OCCN2Cc1cccnc1 was read as KDM5B inhibitor 35µM.
O=C1CC(c2noc(-c3ccccc3)n2)CN1c1ccc(Cl)cc1 (stereo not given) was read as KDM5B inhibitor inactive.
For O=C(Nc1cccc(C(F)(F)F)c1)c1nc2c(o1)CCN(Cc1ccccc1)CC2 the results were KDM5B inhibitor 22µM.
For CC1CCCC(NC(=O)c2ccc(NC(=O)CC#N)cc2)C1C (stereo not given) the results were KDM5B inhibitor inactive.
For COc1cc(SC)ccc1C(=O)Oc1ccc(C(C)=O)cc1 the results were KDM5B inhibitor inactive.
CCC1(CO)CCCN(Cc2ccc3c4c(cccc24)C(=O)OC3)C1 (stereo not given) was read as KDM5B inhibitor 11.2µM.
Screening Cc1ccc2c(C(=O)NCCN3CCCCC3)cc(NC(=O)C(C)C)cc2n1 returned KDM5B inhibitor 22.4µM.
Screening COc1cc(/C=C(/C#N)C(=O)Nc2ccccc2C(F)(F)F)cc(Br)c1OC returned KDM5B inhibitor inactive.
For COc1ccccc1C(=O)NCCn1ccn2nc(-c3cc(C)ccc3C)cc2c1=O the results were KDM5B inhibitor inactive.
For Cc1cc(C(=O)NCc2ccc(F)cc2)c2c(C3CCNC3)noc2n1 (stereo not given) the results were KDM5B inhibitor inactive.
CC(NC(=O)c1ccccc1Br)c1nnc(SCC(=O)N2CCOCC2)n1C (stereo not given) was read as KDM5B inhibitor inactive.
For Cc1ccc(-n2ncc(C(=O)N3CCCC3)c2-n2cccc2)cc1 the results were KDM5B inhibitor inactive.
For Cc1ccc(C(=O)N2CCC(n3nccc3NC(=O)C3CCOC3)CC2)cc1C (stereo not given) the results were KDM5B inhibitor inactive.
O=C(Cc1c[nH]c2ncc(-c3ccc(Oc4ccccc4)cc3)cc12)N1CCOCC1 was read as KDM5B inhibitor 39.8µM.
NC(=O)C1CCCN(Cc2ccc(-c3cnc4c(OCc5ccccc5)nccn34)cc2)C1 (stereo not given) was read as KDM5B inhibitor 28.2µM.
Screening O=C(Nc1ccc(Cl)cc1Cl)c1cc2cccnn2n1 returned KDM5B inhibitor inactive.
For O=C(Nc1ccccc1-c1ccccc1)c1cc(F)c(F)cc1Cl the results were KDM5B inhibitor inactive.
`COc1ccc(C(=O)NCCn2ccn3nc(-c4cc(C)ccc4C)cc3c2=O)cc1OC` gave KDM5B inhibitor inactive.
`COc1cc(C2CC(=O)Nc3[nH]ncc32)ccc1OCc1ccc(Cl)cc1` (stereo not given) gave KDM5B inhibitor inactive.
Screening Cn1c(=O)n(C)c2cc(N3CCOCC3)c(NC(=O)c3c(F)cccc3F)cc21 returned KDM5B inhibitor inactive.
For c1ccc(CN2CCC[C@H]2c2nc(-c3ccnc(N4CCOCC4)c3)no2)nc1 the results were KDM5B inhibitor 28µM.
Screening CCS(=O)(=O)N1CCC2(CCC(=O)N(Cc3ccccc3)CC2)CC1 returned KDM5B inhibitor inactive.
COCCn1c(C)nnc1-c1cc(-c2ccc(OC)c(OC)c2)ccn1 was read as KDM5B inhibitor 32µM.
CCCN1CCCC2(CCN(c3cc(C)c4cccc(OC)c4n3)C2)C1=O (stereo not given) was read as KDM5B inhibitor 28µM.
N#Cc1cccc(CNCC(c2ccccc2)N2CCCC2)c1 (stereo not given) was read as KDM5B inhibitor inactive.
For CC(=O)NCCNC(=O)Cn1c(C)c(Br)c2ccccc21 the results were KDM5B inhibitor inactive.
O=C([C@@H]1C[C@H](F)CN1S(=O)(=O)Cc1ccc(Cl)cc1)N1CCCCC1 was read as KDM5B inhibitor inactive.
COc1cccc(-c2ncc3c(n2)OCCN(c2ccccc2)C3=O)c1 was read as KDM5B inhibitor 28.2µM.
`O=C(CSc1ccc(Br)cc1)c1cccc2ccccc12` gave KDM5B inhibitor inactive.
O=C(CCNS(=O)(=O)c1ccc(F)cc1)N1CCN(c2ncccn2)CC1 was read as KDM5B inhibitor inactive.
For CCn1c(=O)c(=O)n(CC)c2cc(N3CCCCC3)c(NC(=O)c3ccc(OC)c(OC)c3)cc21 the results were KDM5B inhibitor inactive.
Screening Cc1nc(-n2nc(C)c(Cl)c2C)sc1C(=O)N1CCCCC1 returned KDM5B inhibitor inactive.
For Cc1ccc(NC(=O)COC(=O)c2ccc3ccccc3n2)cc1C the results were KDM5B inhibitor inactive.
`C=CCc1ccccc1OCCN(C)Cc1nc(C)ccc1O` gave KDM5B inhibitor inactive.
For Cc1ccc(CN(C)C(=O)c2cc3cc(F)ccc3[nH]2)c(C)c1 the results were KDM5B inhibitor inactive.
Screening CC(C)(Oc1nn(CCN2CCOCC2)c2ccccc12)C(=O)NCCCn1ccnc1 returned KDM5B inhibitor inactive.
For Cc1cnc(C(=O)N[C@@H]2CN(c3ccncn3)C[C@H]2CN(C)C)cn1 the results were KDM5B inhibitor inactive.
Screening CN(C)[C@@H]1CN(C(=O)c2ccoc2)CC[C@@H]1CO returned KDM5B inhibitor inactive.
`Cc1ccc(CNC(=O)C2(CC(=O)NC(C)C)CCCC2)cc1` gave KDM5B inhibitor inactive.
`CCc1ncc(C(=O)N2CCCC(CCc3cccc(C(F)(F)F)c3)C2)cn1` (stereo not given) gave KDM5B inhibitor inactive.
CC(C)CNc1ccc2c(n1)C(C)(C(=O)NCc1ccco1)CN(Cc1ccccc1)C2 (stereo not given) was read as KDM5B inhibitor inactive.
CNC(=O)c1noc(CN2CCN(C)C3(CCNC(=O)CC3)C2)n1 (stereo not given) was read as KDM5B inhibitor inactive.
For Cn1cnc(S(=O)(=O)N2CCC3(CC2)CC(Cc2ccccc2)CCO3)c1 (stereo not given) the results were KDM5B inhibitor inactive.
Screening CS(=O)(=O)c1ccc(C(=O)COC(=O)COc2ccc3ccccc3c2)cc1 returned KDM5B inhibitor inactive.
Screening CCN(C(=O)C(=O)c1c(C)n(C)c2ccccc12)c1ccc(OC)cc1 returned KDM5B inhibitor inactive.
CCC(C)C1=NS(=O)(=O)c2cc(NC(=O)C(C)C)ccc2N1c1ccccc1 (stereo not given) was read as KDM5B inhibitor inactive.
Screening C=C(C)CC1Cc2c(Br)cccc2C(CC(=C)C)N1 (stereo not given) returned KDM5B inhibitor inactive.
`COc1ccc(C(=O)NCC(=O)N2CCCCCCNC(=O)CC2c2ccccc2)c(OC)n1` (stereo not given) gave KDM5B inhibitor inactive.
Clc1ccc2nc(-c3cccc(Br)c3)cn2c1 was read as KDM5B inhibitor inactive.
Screening Cc1ccc(-c2nc(C3CC(=O)N(c4ccc(F)c(Cl)c4)C3)no2)cc1C (stereo not given) returned KDM5B inhibitor inactive.
`NCCn1cc(C(=O)NCC(c2cccnc2)N2CCCCC2)nn1` (stereo not given) gave KDM5B inhibitor inactive.
For CCc1noc(C)c1C(=O)N1CCC(c2[nH]ncc2-c2ccccc2C)CC1 the results were KDM5B inhibitor inactive.
